From PubChem BioAssay (NCI)
Compounds without any hit were thinned out: in the full panel of roughly 79,000, 15% have a hit. A number with no mark means an inactive call. Calls of active or inactive are those of the source. Rule as the data show it: active = growth inhibition above about 70%; inactive = the rest.

Experiments:
[1] = NCI Yeast Anticancer Drug Screen. Data for the rad50 strain (AID 155);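 also: 0% = growth of vehicle-only cultures of the same strain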; settings: S. cerevisiae rad50 strain growth inhibition; at 50.0 µM; hits give high values
In short: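 Growth of the mutant yeast was measured after compound exposure and referenced to vehicle-treated cultures.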

[2] = NCI Yeast Anticancer Drug Screen. Data for the mec2-1 strain (AID 157); settings: S. cerevisiae mec2-1 strain, at 50.0 µM, hits give high values
In short: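 Growth inhibition is read against vehicle-treated controls after compound exposure of the mec2-1 yeast strain, which is defective in DNA damage repair or cell cycle control.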

[3] = NCI Yeast Anticancer Drug Screen. Data for the sgs1 mgt1 strain (AID 161);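 also: 0% = growth of cultures given vehicle only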; settings: S. cerevisiae sgs1 mgt1 strain, at 50.0 µM, hits give high values
In short: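 Yeast cells carrying a defined DNA-repair defect were exposed to test compounds. Growth inhibition was measured relative to vehicle-treated controls.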

[4] = NCI Yeast Anticancer Drug Screen. Data for the cln2 rad14 strain (AID 165);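 also: 0% = growth equal to vehicle treated cultures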; settings: S. cerevisiae cln2 rad14 strain, at 50.0 µM, hits give high values
In short: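 Growth inhibition, relative to vehicle-treated controls, is the read-out. The test organism is a yeast strain with defined genetic alterations, cln2 rad14.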

[5] = NCI Yeast Anticancer Drug Screen. Data for the bub3 strain (AID 167); settings: S. cerevisiae bub3 mutant strain, at 50.0 µM, hits give high values
In short: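 Whole-cell yeast assay. The mutant strain was incubated with compounds, and growth inhibition was determined by comparison with vehicle-treated cells.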

[6] = NCI Yeast Anticancer Drug Screen. Data for the mlh1 rad18 strain (AID 175); settings: S. cerevisiae mlh1 rad18 strain growth inhibition; at 50.0 µM; hits give high values
In short: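 Cells of a genetically altered yeast strain, deficient in DNA damage repair, were treated with compound. Their growth was then compared with that of vehicle-treated cultures to give inhibition.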

SMILES | growth inhibition [1] | growth inhibition [2] | growth inhibition [3] | growth inhibition [4] | growth inhibition [5] | growth inhibition [6]
Cc1ccc(N=Nc2sc(N)nc2-c2ccc(Cl)cc2)cc1 | 28.6% | -2.55% | 35.6% | 39.6% | 17.1% | 62.9%
Cc1ccc(S(=O)(=O)NN=C2CC3C4CCC5C4CC3C25)cc1 (centres undefined) | 21.9% | -4.5% | 15.9% | 12% | -13.5% | 7.1%
Cc1cc(N(CCC#N)CCC#N)ccc1N=Nc1ccc(C(=O)O)cc1 | -30.9% | -34.6% | -13.7% | -1.15% | -2.9% | -25%
O=[N+]([O-])CC1(O)CCCCC1 | 25.6% | 9.05% | 11.2% | 7.95% | -0.65% | 0.9%
CCn1c(=O)c2c3cc(OC(C)=O)ccc3oc2c2ccc(OC(C)=O)cc21 | -23.3% | -24.4% | -6.8% | 10.3% | 12.9% | -4.75%
CN1CC2(C)OC3(CC2(C)N1C)N(C)N(C)CC3(C)O (centres undefined) | -12.2% | -1.9% | -12.8% | 40% | 11.8% | -8.95%
Cn1c(N)c(C(=O)/C=C/c2ccccc2)c(=O)n(C)c1=O | 11.4% | -17.5% | 17.9% | 17.1% | -3.85% | 5.8%
COc1ccc(C(=O)N2CCOCC2)cc1 | -8% | -16.6% | -0.9% | 31.9% | -3.05% | -10.6%
COc1ccc(C(O)CC(O)(C(F)(F)F)C(F)(F)F)cc1 (centres undefined) | 52.7% | 27.6% | 35.3% | 20.3% | 46% | 80.8% (active)
N#C/C(=C/c1cccs1)c1ccc(Cl)cc1 | -4.6% | -15.2% | -11.8% | -21.1% | -16.1% | 1.85%
O=C1CNS(=O)(=O)N1 | -18.9% | 8.45% | -16.5% | 10.2% | -16.4% | -7.85%
CC1(C)OC(=O)C(=Cc2cccc3ccc4ccccc4c23)C(=O)O1 | 31.9% | 18.3% | 8.9% | -17.1% | 40.7% | 40.6%
NC(=O)CCN(CCC(N)=O)c1ccc2c(c1)C(=O)c1ccccc1-2 | -7.3% | -6.05% | -8% | -22.9% | 15.5% | -14.9%
COc1ccc(C(NCCn2cnc3c2c(=O)n(C)c(=O)n3C)c2ccccc2)cc1 (centres undefined) | 19.4% | 4.05% | 11.2% | -33.6% | -4.5% | 18.8%
O=c1c2ccccc2nnn1OCc1ccccc1 | 24.5% | 3.1% | 11% | -39.5% | -12.3% | 3.95%
O=C1CC2(CCCC2)C(=O)N1c1ccc(O)c(CN2CCCCC2)c1 | 7.6% | -4.3% | -19.6% | 14.7% | 6.35% | 4.95%
CC(C)(C)NC(=O)Oc1ccc2ccccc2c1 | 1.75% | -14.6% | -6% | -84.9% | 10.3% | -15.7%
COC1CC(NC(C)=O)C(OC(C)=O)C(CN=[N+]=[N-])O1 (centres undefined) | 5.1% | 9.3% | 8% | -11.4% | -10.2% | 6.4%
FS(F)(F)(F)(F)c1cccc(NC(=S)SCc2ccc(Cl)cc2)c1 | 43.6% | 24.8% | 39.8% | 32.4% | 6.8% | 30.1%
C[N+](C)(C)c1cc[c]([Sn]([c]2ccc([N+](C)(C)C)cc2)([c]2ccc([N+](C)(C)C)cc2)[c]2ccc([N+](C)(C)C)cc2)cc1 | 16.4% | -5.75% | 20.2% | 6.65% | -0.15% | 11.3%

SMILES | growth inhibition [1] | growth inhibition [2] | growth inhibition [3] | growth inhibition [4] | growth inhibition [5] | growth inhibition [6]
N=c1sc(N2CCOCC2)nn1CC(=O)c1ccccc1 | 3.25% | -20.9% | -18.2% | 4.35% | -17.1% | 15.1%
N#CC1(Cc2ccccc2[N+](=O)[O-])c2ccccc2C2C(N1C(=O)c1ccccc1)C2(Cl)Cl (centres undefined) | -2.5% | 23.7% | 9.7% | -4.3% | 3.15% | 6.95%
Cc1nn(C(=O)c2ccncc2)c2c1C(c1ccccc1[N+](=O)[O-])SC(N)=N2 (centres undefined) | 21.4% | 6.15% | 40.1% | 26.1% | 43.6% | 18.9%
O=C1c2c(c3c4ccccc4[nH]c3c3[nH]c4ccccc4c23)C(=O)N1Cc1ccccc1 | -9.4% | -5.95% | 4.95% | -6.6% | -5.45% | 10.2%
O=[S@]1Nc2cc(N=Nc3ccccc3)ccc2S1 | -3.45% | 16.1% | 0.15% | -10.5% | -5.05% | -12.1%
O=C(Nc1ccccc1F)C(c1ccccc1)c1ccccc1 | 14.8% | 8.95% | 3.25% | -1.45% | 11.8% | 4%
CN(C)CC1=C(O)c2ccccc2C(=O)C1=O | -0.25% | -1.2% | 1.1% | 13.7% | 31.6% | -4.2%
CC(C)(C)OC(=O)c1c2ccccc2cc2ccccc12 | 21.9% | 12.4% | 14% | 14.2% | 12.1% | 10.3%
COC(=O)CCNCCSC(=O)c1ccccc1 | 23.5% | -9.1% | -6% | 12.9% | 8.55% | 4.6%
CCCCCCCCCCCCCCCCCC(=O)O | -5.2% | -17.4% | 0.1% | -5.75% | -17.1% | 6.05%
CCC1N(C)CCCN1C | 9.25% | -2.9% | 10.2% | 0.95% | 0.9% | 6.55%
CCOC(=O)C(C(=O)OCC)C(c1ccccc1)c1ccccc1OC (centres undefined) | 6.9% | 12% | 4.15% | 17% | 12.3% | -9.55%
Cc1ccc(C)n1N(c1ccccc1)c1ccccc1 | -13.6% | 7.1% | 2.65% | -36.4% | 21.6% | 9.1%
C=C1c2nc3ccccc3n2C=C(c2ccc(C)cc2)N1c1ccc(OC)cc1 | -10.2% | -6.45% | -7% | 15.5% | -19% | -17.9%
CCCCOC(=O)NC(=O)c1cc2ccc(N(CC)CC)cc2oc1=O | -10.5% | 3.5% | 8.7% | 3.4% | 5.4% | 4.2%
CCC(C)OC(=O)/C(Br)=C1/OC(=O)c2ccccc2-c2ccccc21 (centres undefined) | -1.55% | -15.8% | -0.35% | -13.4% | -42.5% | -7.2%
COC(=O)c1ccc(/C=C2\Oc3ccccc3C2=O)cc1 | -54.1% | -62.2% | -39% | -8.5% | -22.9% | -44.5%
O=C(O)CC(O)C(F)(F)F (centres undefined) | 17.4% | 0.45% | 1.95% | 8.65% | 5.3% | 26.5%
Nc1ccccc1SC1CC(=O)N(c2cccc(Cl)c2)C1=O (centres undefined) | -10.6% | -25.4% | -4.7% | -7.3% | -1.05% | -25.1%
